The compounds below were run against Solute carrier family 2, facilitated glucose transporter member 1 (Homo sapiens) (UniProt P11166) (assay: ST_JUDE_LEISH: Cytotoxicity at 2uM final concentration against transgenic Leishmania Mexicana promastigotes LmGLUT1 that are glucose transport deficient and complemented with the human glucose transporter GLUT1. Activity is measured by DNA content using SYBR green in vitro).
Sequence of Solute carrier family 2, facilitated glucose transporter member 1 (Homo sapiens) (P11166 whole entry): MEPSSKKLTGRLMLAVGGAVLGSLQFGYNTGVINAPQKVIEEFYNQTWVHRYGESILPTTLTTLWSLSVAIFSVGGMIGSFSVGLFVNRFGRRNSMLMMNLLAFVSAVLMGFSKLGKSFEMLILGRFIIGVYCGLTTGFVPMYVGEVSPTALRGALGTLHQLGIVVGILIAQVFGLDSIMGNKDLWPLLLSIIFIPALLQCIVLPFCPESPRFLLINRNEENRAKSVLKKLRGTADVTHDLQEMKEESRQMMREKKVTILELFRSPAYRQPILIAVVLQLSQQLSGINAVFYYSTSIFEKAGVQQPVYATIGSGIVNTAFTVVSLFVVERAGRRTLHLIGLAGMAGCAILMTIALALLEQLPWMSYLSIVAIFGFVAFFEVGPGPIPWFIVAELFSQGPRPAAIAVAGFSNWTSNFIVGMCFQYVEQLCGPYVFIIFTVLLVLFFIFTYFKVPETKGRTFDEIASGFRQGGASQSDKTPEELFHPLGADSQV
Assay type: functional
CCc1cccc(-n2c(=O)c3cccnc3n2CC(=O)NC2CCCC2)c1 gave an inhibition of 3.43%. Work on CCCCc1ccc(C(=O)Nc2ccc3nc(N4CCN(C)CC4)cc(C)c3c2)cc1 yielded an inhibition of 2.19%. Work on O=c1c2c([nH]c3cc(Cl)ccc13)CCCC2 yielded an inhibition of 4.95%. CCOc1ccc2c(N/N=C/c3cccc([N+](=O)[O-])c3)cc(C)nc2c1 showed an inhibition of 5.98%. Work on COc1ccc(Nc2nc(NCc3cccc(NS(C)(=O)=O)c3)cc(-c3ccc(OC)cc3)n2)cc1 yielded an inhibition of 4.4%. For COc1ccc(CCn2c(=N)c(C(=O)NC3CCCC3)cc3c(=O)n4ccccc4nc32)cc1, the inhibition was 7.26%. Work on CC(O)C1CCCCN1C(=O)c1ccc(-c2cccc(-c3nc4cc(F)ccc4[nH]3)c2)cc1 (stereo not given) yielded an inhibition of 3.01%. In the case of COc1cccc(Nc2nc(C)cc(NCc3ccc(-c4c(C)noc4C)cc3)n2)c1, the inhibition was 14.8%. Cc1ccc2nc(-c3ccc(C(=O)NC4CCN(Cc5ccccc5)CC4)s3)[nH]c2c1 gave an inhibition of -1.39%. With O=S(=O)(c1ccc(Oc2ccccc2)cc1)N(CCC(O)(C(F)(F)F)C(F)(F)F)Cc1cccc(O)c1 the inhibition was -1.44%. Compound CC(=O)c1cccc(S(=O)(=O)NCCCNc2nc3cc(C)cc(C)c3cc2C#N)c1 has an inhibition of -0.68%. CC1CCNc2ccc(Cc3cnc(N)nc3N)cc21 (stereo not given) was tested, and the inhibition was 2.12%. CCOc1cc(C(=O)Nc2ccccc2N2CCN(S(C)(=O)=O)CC2)cc(OCC)c1OCC showed an inhibition of 3.72%. In the case of O=C(NCC1CCN(CCN2CCc3ccc4c(c3C2)OCO4)CC1)c1ccc(-c2ccc(C(F)(F)F)cc2)cc1, the inhibition was 2.17%. Cc1nc(-c2ccc(-c3ccc(C(=O)Nc4ccc(C(C)C)c(OCCN(C)C)c4)cc3)c(C)c2)no1 gave an inhibition of 4.64%. Compound Cc1cc(N[C@@H](CC(C)C)C(=O)NCCc2ccccc2)nc(NCCc2cccs2)n1 has an inhibition of 5%. Work on CCC(C)NS(=O)(=O)c1ccc2nc(Nc3ccc(C)c(Cl)c3)n([C@H](C)C(C)(C)C)c2c1 (stereo not given in full) yielded an inhibition of 2.63%. Compound Cc1cc(C(=O)Nc2ccc3c(c2)CCN3C2CCN(Cc3csc4ccccc34)C2)no1 (stereo not given) has an inhibition of 0.87%. Cc1cc(CNCCCCCCCNCc2cccc([N+](=O)[O-])c2)ccc1O showed an inhibition of 2.48%. CN(C)Cc1ccc(-c2cccc(Nc3nccc(NCC(O)c4ccccc4)n3)c2)cc1 (stereo not given) gave an inhibition of 0.75%. CCOC(=O)c1ccc(NC(=O)Nc2cccc(-c3ccc(-c4nc5ccccc5[nH]4)cc3)c2)cc1 was tested, and the inhibition was 5.47%. CCCCCCN1CCC(CNCc2cccc(Cl)c2)CC1 was tested, and the inhibition was 1.66%. CN1CCC(c2c[nH]c3ccc(NC(=O)Nc4ccc(-c5ccncc5)c(Cl)c4Cl)cc23)CC1 gave an inhibition of -2.47%. Compound Cc1ccc(NC(C)C(=O)Nc2ccc(C#N)cc2)cc1S(=O)(=O)N1CCCCC1 (stereo not given) has an inhibition of 58.5%. Cc1cc(Nc2ncc(Cl)c(Nc3ccccc3C(N)=O)n2)n[nH]1 gave an inhibition of -1.31%. Compound Cc1cccc2[nH]c(-c3cc(-c4cn[nH]c4)cnc3N)nc12 has an inhibition of 2.56%. Work on CSc1ccc(CN2CCC(NC(=O)c3ccc(-c4cccc(Cl)c4)s3)CC2)cc1 yielded an inhibition of 7.55%. Cc1cc(N/N=C/c2ccccc2[N+](=O)[O-])c2ccccc2n1 showed an inhibition of 3.96%. Compound O=C(c1cc(-c2ccco2)n[nH]1)N1CCN(S(=O)(=O)c2ccc(Br)cc2)CC1 has an inhibition of 10.8%. Compound COc1cc(C(C)C)ccc1C1CCN(CCCCNC(=O)c2ccc(NC(=O)c3ccc(Cl)cc3)cc2)CC1 has an inhibition of 4.4%. With OCCc1ccc(Nc2nccc(-c3nnc4ccccn34)n2)cc1 the inhibition was 6.85%. For COc1ccc(-n2nc(C(=O)NCCC3=CCCCC3)c3ccccc3c2=O)cc1, the inhibition was 0.62%. CC(C#N)Cc1ccc(-c2cnc(N)c3cc(-c4ccnc(N)n4)ccc23)cc1 (stereo not given) showed an inhibition of 5.38%. CCN(C(=O)CSc1cc(C)c2cc(C)cc(C)c2n1)C1CCS(=O)(=O)C1 (stereo not given) was tested, and the inhibition was 0.63%. Compound Cc1ccc(NC(=O)c2cnc(N3CCN(c4ccncc4)CC3)c(Cl)c2)cc1 has an inhibition of 42.8%. CCCCNc1c(C(=O)OCC)c(C)nc2c1[nH]c1ccccc12 was tested, and the inhibition was 3.19%. Compound CC(C)C(C(=O)Nc1ccc2c(c1)OCO2)c1ccc(Cl)cc1 (stereo not given) has an inhibition of 3.38%. COc1ccccc1C1CC(c2ccc(Br)cc2)=NN1C(=O)c1ccccc1 (stereo not given) was tested, and the inhibition was 2.83%. COc1ccccc1C1CCN(C2CCC(NC(=O)/C=C/c3cc(F)c(F)cc3F)CC2)CC1 (stereo not given) was tested, and the inhibition was 2.17%. Work on Fc1cccc(C=NNc2ccnc3cc(Cl)ccc23)c1 yielded an inhibition of 3.49%.

The compounds below were run against Hexose transporter 1 (Plasmodium falciparum) (UniProt O97467) (assay: ST_JUDE_LEISH: Cytotoxicity at 2uM final concentration against transgenic Leishmania Mexicana promastigotes LmPfHT that are glucose transport deficient and complemented with the Plasmodium falciparum hexose transporter. Activity is measured by DNA content using SYBR green in vitro).
Assay type: functional
Compound CCc1cccc(-n2c(=O)c3cccnc3n2CC(=O)NC2CCCC2)c1 has an inhibition of 12%. CCCCc1ccc(C(=O)Nc2ccc3nc(N4CCN(C)CC4)cc(C)c3c2)cc1 was tested, and the inhibition was 3.48%. O=c1c2c([nH]c3cc(Cl)ccc13)CCCC2 was tested, and the inhibition was 3.08%. In the case of CCOc1ccc2c(N/N=C/c3cccc([N+](=O)[O-])c3)cc(C)nc2c1, the inhibition was 4.85%. COc1ccc(Nc2nc(NCc3cccc(NS(C)(=O)=O)c3)cc(-c3ccc(OC)cc3)n2)cc1 gave an inhibition of 5.23%. Work on COc1ccc(CCn2c(=N)c(C(=O)NC3CCCC3)cc3c(=O)n4ccccc4nc32)cc1 yielded an inhibition of 9.43%. In the case of CC(O)C1CCCCN1C(=O)c1ccc(-c2cccc(-c3nc4cc(F)ccc4[nH]3)c2)cc1 (stereo not given), the inhibition was 2.87%. In the case of COc1cccc(Nc2nc(C)cc(NCc3ccc(-c4c(C)noc4C)cc3)n2)c1, the inhibition was 13.4%. In the case of Cc1ccc2nc(-c3ccc(C(=O)NC4CCN(Cc5ccccc5)CC4)s3)[nH]c2c1, the inhibition was 1.8%. Compound O=S(=O)(c1ccc(Oc2ccccc2)cc1)N(CCC(O)(C(F)(F)F)C(F)(F)F)Cc1cccc(O)c1 has an inhibition of -3.19%. With CC(=O)c1cccc(S(=O)(=O)NCCCNc2nc3cc(C)cc(C)c3cc2C#N)c1 the inhibition was 1.78%. With CC1CCNc2ccc(Cc3cnc(N)nc3N)cc21 (stereo not given) the inhibition was 1.47%. With CCOc1cc(C(=O)Nc2ccccc2N2CCN(S(C)(=O)=O)CC2)cc(OCC)c1OCC the inhibition was 3.96%. With O=C(NCC1CCN(CCN2CCc3ccc4c(c3C2)OCO4)CC1)c1ccc(-c2ccc(C(F)(F)F)cc2)cc1 the inhibition was 4.3%. For Cc1nc(-c2ccc(-c3ccc(C(=O)Nc4ccc(C(C)C)c(OCCN(C)C)c4)cc3)c(C)c2)no1, the inhibition was 2.76%. Compound Cc1cc(N[C@@H](CC(C)C)C(=O)NCCc2ccccc2)nc(NCCc2cccs2)n1 has an inhibition of 7.09%. With CCC(C)NS(=O)(=O)c1ccc2nc(Nc3ccc(C)c(Cl)c3)n([C@H](C)C(C)(C)C)c2c1 (stereo not given in full) the inhibition was 2.57%. Cc1cc(C(=O)Nc2ccc3c(c2)CCN3C2CCN(Cc3csc4ccccc34)C2)no1 (stereo not given) gave an inhibition of -2.02%. With Cc1cc(CNCCCCCCCNCc2cccc([N+](=O)[O-])c2)ccc1O the inhibition was 1.23%. CN(C)Cc1ccc(-c2cccc(Nc3nccc(NCC(O)c4ccccc4)n3)c2)cc1 (stereo not given) showed an inhibition of 1.38%. Work on CCOC(=O)c1ccc(NC(=O)Nc2cccc(-c3ccc(-c4nc5ccccc5[nH]4)cc3)c2)cc1 yielded an inhibition of 1.48%. CCCCCCN1CCC(CNCc2cccc(Cl)c2)CC1 showed an inhibition of 2.08%. With CN1CCC(c2c[nH]c3ccc(NC(=O)Nc4ccc(-c5ccncc5)c(Cl)c4Cl)cc23)CC1 the inhibition was 0.63%. With Cc1ccc(NC(C)C(=O)Nc2ccc(C#N)cc2)cc1S(=O)(=O)N1CCCCC1 (stereo not given) the inhibition was 71.8%. With Cc1cc(Nc2ncc(Cl)c(Nc3ccccc3C(N)=O)n2)n[nH]1 the inhibition was 2.51%. For Cc1cccc2[nH]c(-c3cc(-c4cn[nH]c4)cnc3N)nc12, the inhibition was 2.36%. Compound CSc1ccc(CN2CCC(NC(=O)c3ccc(-c4cccc(Cl)c4)s3)CC2)cc1 has an inhibition of 6.28%. Work on Cc1cc(N/N=C/c2ccccc2[N+](=O)[O-])c2ccccc2n1 yielded an inhibition of 5.28%. For O=C(c1cc(-c2ccco2)n[nH]1)N1CCN(S(=O)(=O)c2ccc(Br)cc2)CC1, the inhibition was 10.2%. For COc1cc(C(C)C)ccc1C1CCN(CCCCNC(=O)c2ccc(NC(=O)c3ccc(Cl)cc3)cc2)CC1, the inhibition was 6.6%. Work on OCCc1ccc(Nc2nccc(-c3nnc4ccccn34)n2)cc1 yielded an inhibition of 6.22%. In the case of COc1ccc(-n2nc(C(=O)NCCC3=CCCCC3)c3ccccc3c2=O)cc1, the inhibition was -0.88%. CC(C#N)Cc1ccc(-c2cnc(N)c3cc(-c4ccnc(N)n4)ccc23)cc1 (stereo not given) gave an inhibition of 3.48%. In the case of CCN(C(=O)CSc1cc(C)c2cc(C)cc(C)c2n1)C1CCS(=O)(=O)C1 (stereo not given), the inhibition was 0.78%. With Cc1ccc(NC(=O)c2cnc(N3CCN(c4ccncc4)CC3)c(Cl)c2)cc1 the inhibition was 16.1%. With CCCCNc1c(C(=O)OCC)c(C)nc2c1[nH]c1ccccc12 the inhibition was 4.14%. In the case of CC(C)C(C(=O)Nc1ccc2c(c1)OCO2)c1ccc(Cl)cc1 (stereo not given), the inhibition was 2.76%. Work on COc1ccccc1C1CC(c2ccc(Br)cc2)=NN1C(=O)c1ccccc1 (stereo not given) yielded an inhibition of 2.02%. Compound COc1ccccc1C1CCN(C2CCC(NC(=O)/C=C/c3cc(F)c(F)cc3F)CC2)CC1 (stereo not given) has an inhibition of 2.98%. With Fc1cccc(C=NNc2ccnc3cc(Cl)ccc23)c1 the inhibition was 4.64%.

— ChEMBL document CHEMBL3433997, “St. Jude Leishmania screening dataset” (2016)
